Calls of active or inactive are those of the source. A call without a number means that no potency is given here. The call rests on the fitted dose curve; in most records, active means well fitted curve in the direction sought with a large enough effect; inconclusive means small, poorly fitted or top-dose-only effect, or another doubt; inactive means no such curve, though single readings can be large or run the other way.
Assay: Cellular Toxicity (caspase-3) BJ (AID 658);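 further: cells exposed to compound for 16 hours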
Conditions: BJ fibroblasts, luminescence, normalized: DMSO 0%, staurosporine 100%; series mostly up to 91.7 µM
Outline: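 Plated BJ cells (1000/well) rested 5 hr, received compound for 16 hr at 37 °C, then Caspase-Glo 3/7 reagent for 1 hr at room temperature before luminescence reading.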

| Structure (SMILES) | outcome |
| --- | --- |
| O=c1c(O)c(-c2ccc(O)cc2)oc2cc(O)cc(O)c12 | inactive |
| O=c1cc(-c2ccc(O)cc2)oc2cc(O)cc(O)c12 | inactive |
| O=c1c(-c2ccc(O)cc2)coc2cc(O)ccc12 | inactive |
| O=C(O)c1cc(O)c2c(c1)C(=O)c1cccc(O)c1C2=O | inactive |
| CC(=O)c1ccc(S(=O)(=O)NC(=O)NC2CCCCC2)cc1 | inactive |
| CC(=O)O[C@]1(C(C)=O)CC[C@H]2[C@@H]3C=C(Cl)C4=CC(=O)[C@@H]5C[C@@H]5[C@]4(C)[C@H]3CC[C@@]21C | inactive |
| CCn1cc(C(=O)O)c(=O)c2ccc(C)nc21 | inactive |
| O=C(O)Cc1cccc2ccccc12 | inactive |
| CCCCC1C(=O)N(c2ccccc2)N(c2ccccc2)C1=O | inactive |
| CN(C)CCC(c1ccccc1)c1ccccn1 (configuration not stated) | inactive |
| CCCNC(=O)NS(=O)(=O)c1ccc(Cl)cc1 | inactive |
| O=c1[nH]cnc2c1ncn2[C@H]1CC[C@@H](CO)O1 | inactive |
| O=C1NC(=O)C(c2ccccc2)(c2ccccc2)N1 | inactive |

Assay: Cellular Toxicity (caspase-3) MRC-5 (AID 659);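 further: cells exposed to compound for 16 h at 37 °C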; further: potency means the concentration at half of the fitted maximal effect
Conditions: MRC-5 cells, luminescence; Potency: caspase-3 activation; series mostly up to 91.7 µM
Outline: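 Apoptosis readout in MRC-5 cells: luciferase light generated after caspase 3/7 cleaves a peptide-aminoluciferin substrate, measured post 16 hr compound incubation at 37 °C.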

| Structure (SMILES) | Potency |
| --- | --- |
| O=c1c(O)c(-c2ccc(O)cc2)oc2cc(O)cc(O)c12 | inactive |
| O=c1cc(-c2ccc(O)cc2)oc2cc(O)cc(O)c12 | inactive |
| O=c1c(-c2ccc(O)cc2)coc2cc(O)ccc12 | inactive |
| O=C(O)c1cc(O)c2c(c1)C(=O)c1cccc(O)c1C2=O | inactive |
| CC(=O)c1ccc(S(=O)(=O)NC(=O)NC2CCCCC2)cc1 | inactive |
| CC(=O)O[C@]1(C(C)=O)CC[C@H]2[C@@H]3C=C(Cl)C4=CC(=O)[C@@H]5C[C@@H]5[C@]4(C)[C@H]3CC[C@@]21C | inactive |
| CCn1cc(C(=O)O)c(=O)c2ccc(C)nc21 | inactive |
| O=C(O)Cc1cccc2ccccc12 | inactive |
| CCCCC1C(=O)N(c2ccccc2)N(c2ccccc2)C1=O | inactive |
| CN(C)CCC(c1ccccc1)c1ccccn1 (configuration not stated) | inactive |
| CCCNC(=O)NS(=O)(=O)c1ccc(Cl)cc1 | inactive |
| CC1=C(/C=C/C(C)=C/C=C/C(C)=C/C(=O)Nc2ccc(O)cc2)C(C)(C)CCC1 | 31.6 µM (active) |
| O=c1[nH]cnc2c1ncn2[C@H]1CC[C@@H](CO)O1 | inactive |
| O=C1NC(=O)C(c2ccccc2)(c2ccccc2)N1 | inactive |

Source: PubChem BioAssay (NCATS)
